Consider 14 compounds from PubChem BioAssay (NCATS).

Several values for one entry are separate records, joined by “and”; a condition that tells them apart may be missing. Equal entries are not always repeated. Records with an inconclusive call do not appear. Where a structure was tested more than once in an assay, its records may differ in their call. Activity calls are given as the source filed them. Calls follow the shape of the dose curve; as a rule, active = well fitted curve in the direction sought with a large enough effect; inconclusive = small, poorly fitted or top-dose-only effect, or another doubt; inactive = no such curve, though single readings can be large; an effect the other way counts as inactive or inconclusive.

Assay [1] is described as follows: qHTS assay for measurement of the activity of small molecule inhibitors on Zika virus induced Caspase-3 activity in human iPSC derived neural progenitor cells (hNPCs) (AID 1224857). Also: % of control where 0% means no effect; nearly all actives have a fitted effect of over 65% in size. In outline: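 After overnight (16–20 h) culture at 350 cells/well, hNPCs get compound, then ZIKV 2 FFU/cell one hour later. Six hours on, Caspase-Glo 3/7 is added and luminescence measured.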
A general note: qHTS replaces the single test concentration by a dilution series.

Assay [2] can be described thus: qHTS assay for measurement of the activity of small molecule inhibitors on Zika virus induced Caspase-3 activity in human astrocytoma cells (AID 1224859).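 Also: plate controls were ZIKV-infected untreated cells for no effect and uninfected cells for full effect.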 The method, boiled down:
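Inhibition of Zika-induced caspase-3/7 activity: SNB-19 cells, 1 h compound pretreatment, ZIKV 2 FFU/cell for 6 h at 37 C, Caspase-Glo luminescence read-out.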

Assay [3] can be described thus: qHTS Screen of the MIPE 4.0 Collection Against Ewings Sarcoma (RDES) (AID 1259252). Also: nearly all actives have a fitted effect of over 35% in size. Also: potency is read from the fitted curve at half-maximal effect.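 As to viability (percent of control): 100% = DMSO-treated cells and 0% = medium-only wells without cells.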 The method, boiled down:
(§1)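 Measured: ATP luminescence (CellTiter-Glo) 10 min after reagent addition, following 48 h drug treatment. Relative luciferase units converted to percent activity, with no-cell wells as full and DMSO wells as zero inhibition.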

Assay [4] in a line: qHTS Screen of the MIPE 4.0 Collection Against Ewings Sarcoma (TC71) (AID 1259253). Also: nearly all actives have a fitted effect of over 40% in size. Also: potency is read from the fitted curve at half-maximal effect.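 As to viability (% of DMSO): 100% = DMSO-treated cells and 0% = medium-only wells without cells.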 In outline:
as §1

A short description of assay [5]: qHTS Screen of the MIPE 4.0 Collection Against Ewings Sarcoma (EW8) (AID 1259255). Also: nearly all actives have a fitted effect of over 35% in size. Also: potency is read from the fitted curve at half-maximal effect.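 As to viability: 100% = DMSO-treated cells and 0% = medium-only wells without cells.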 The method, boiled down:
as §1

A short description of assay [6]: qHTS Screen of the MIPE 4.0 Collection Against Ewings Sarcoma (TC32) (AID 1259256). Also: nearly all actives have a fitted effect of over 45% in size. Also: potency is read from the fitted curve at half-maximal effect.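 As to viability (percent of control): 100% = DMSO-treated cells and 0% = medium-only wells without cells.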 The method, boiled down:
as §1

Assay [7] can be described thus: Identifying Small Molecule Inhibitors of Pancreatic Cancer Stem Cells (A2780, Spheroid) (AID 1259357).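 Also: compound exposure lasted 48 h before the ATP luminescence read.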 Also: potency is read from the fitted curve at half-maximal effect.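 As to viability (percent of control): 100% = DMSO treated cells and 0% = wells without cells.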 The note with it: Potency: A2780 spheroid viability. The method, boiled down:
(§2)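 Monolayer and spheroid cultures are compared. Spheroids form over 14 days in stem cell medium on hydrogel-coated low-attachment plates, then are exposed to compound for 48 h before CellTiter-Glo luminescence.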

A short description of assay [8]: Identifying Small Molecule Inhibitors of Pancreatic Cancer Stem Cells (SN12C, Adherent) (AID 1259358).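 Also: cell survival measured after 48 h of compound exposure.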 Also: potency is read from the fitted curve at half-maximal effect. In outline:
(§3)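 After a 4 h attachment period, compounds were pinned into wells and cultures held 48 h under standard incubator conditions. Viability was then measured as CellTiter-Glo luminescence following 10 min at room temperature.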

The nature of assay [9]: Identifying Small Molecule Inhibitors of Pancreatic Cancer Stem Cells (SN12C, Spheroid) (AID 1259360). Also: potency is read from the fitted curve at half-maximal effect. Particulars: Potency: SN12C spheroid viability. In outline:
as §2

The nature of assay [10]: P-glycoprotein substrates identified in KB-3-1 adenocarcinoma cell line, qHTS therapeutic library screen (AID 1346986). Also: nearly all actives have a fitted effect of over 60% in size.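 Also: potency is read from the fitted curve at half-maximal effect; potency is for cytotoxicity meaning loss of cell viability.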 In outline:
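Resistance attributable to P-gp was assessed by comparing AC50 in KB-8-5-11 with parental KB-3-1 and by tariquidar reversal. Cells were exposed 72 h and viability read by CellTiter-Glo.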

Assay [11] in a line: P-glycoprotein substrates identified in KB-8-5-11 adenocarcinoma cell line, qHTS therapeutic library screen (AID 1346987). Also: nearly all actives have a fitted effect of over 65% in size. Also: potency is read from the fitted curve at half-maximal effect. The method, boiled down:
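Steps: plate 500 KB-8-5-11 cells/well in DMEM + 10% FCS (colchicine removed); pin compounds in dose-response; incubate 72 h, 37 degree C, 5% CO2; add CellTiter-Glo, 5 min; read luminescence.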

Assay [12] can be described thus: NS1 protein of Zika virus - qHTS assay to identify small molecule inhibitors in human HEK 293 cells (AID 1347053). Also: nearly all actives have a fitted effect of over 55% in size. Also: potency is read from the fitted curve at half-maximal effect.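 As to activity change, negative = inhibition: series mostly up to about 46 µM; plate controls were infected untreated cells for no effect and uninfected cells for full effect.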 In outline:
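HEK 293; 20 h pre-culture, 37 C/5% CO2; cpd 1 h pre-infection; ZIKV MR766, MOI = 0.5, 24 h, 37 C; TR-FRET NS1 readout (two anti-NS1 Abs); norm. to no-virus vs infected.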

The nature of assay [13]: Identifying Small Molecule Inhibitors of Pancreatic Cancer Stem Cells (Panc1, Spheroid) (AID 1259359).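 Also: potency is read from the fitted curve at half-maximal effect; compound exposure lasted 48 h before reading.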 In outline: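 Adherent (2D) versus sphere (3D) formats; spheres generated 14 d in SCM beforehand. Compound transferred by pin tool after 4 h, 48 h incubation, CellTiter-Glo endpoint.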
Assay [14] in a line: Identifying Small Molecule Inhibitors of Pancreatic Cancer Stem Cells (A278, Adherent) (AID 1259361).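 Also: viability read after 48 h compound exposure; nearly all actives have a fitted effect of over 35% in size.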 The method, boiled down:
as §3

Assay [15] is described as follows: Identifying Small Molecule Inhibitors of Pancreatic Cancer Stem Cells (Panc1, Adherent) (AID 1259362). Also: potency is read from the fitted curve at half-maximal effect. Particulars: Potency: viability. The method, boiled down: as §3
Assay [16] can be described thus: qHTS assay to identify small molecule inhibitors of chordoma cells - UCH-1 (AID 1259355). Also: % is scaled to controls: 0 for no effect and ±100 for the full control effect; nearly all actives have a fitted effect of over 55% in size. In outline:
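Luminescent ATP read-out (CellTiter-Glo, 30min at room temperature) measured viability of UCH-1 cells exposed for 48hr to test drugs at 15 concentrations, co-dosed with a five-agent combination of auranofin, camptothecin, doxorubicin, rubitecan and topotecan.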

Assay [17] in a line: qHTS assay to identify small molecule inhibitors of chordoma cells - UCH-2 (AID 1259356). Also: series mostly up to about 46 µM; % is scaled to controls: 0 for no effect and ±100 for the full control effect.

The viability is a read-out of living cells in per cent, often relative to untreated cells.

On to `CCn1cc(-c2ccnc3[nH]c(-c4cccc(CN(C)C)c4)cc23)c(-c2ccc(NC(=O)N(C)C)cc2)n1`, for which the Potency result in [1] and in [2] was “inactive” in each case. Also, the Potency in assay [3] was 7.43 µM (active); in [4], 3.72 µM (active); in assay [5] it was 0.0469 µM (active).

Take `C[C@]1(CO)CN(c2cc(C(=O)Nc3ccc4c(c3)-c3c(c(C(N)=O)nn3-c3ccc(F)cc3)CC4)c(Cl)cn2)C[C@@]1(C)CO`: the Potency entry in assay [1], in assay [2], in [7], in [9] and in assay [11] was “inactive” in each case. Further, the Potency was 14.8 µM (active) in [3]; 13.2 µM (active) in [4]; 16.6 µM (active) in assay [5]; 13.2 µM (active) in assay [6]; 16.6 µM (active) in [8]; 5.8 µM (active) in [10]. Further, the Potency in assay [12] is 4.69 µM (active).

Regarding `Cc1nc2cnc3ccc(C#Cc4cccnc4)cc3c2n1-c1ccc(C(C)(C)C#N)cc1`, the Potency result in [1], in [2] and in [10] was “inactive” in each case. Moreover, the Potency was 0.132 µM (active) in [3]; 0.132 µM (active) in assay [4]; 0.118 µM (active) in assay [5]; 0.105 µM (active) in assay [6]; 1.87 µM (active) in [7]; 1.18 µM (active) in assay [8]. Moreover, the Potency is 18.7 µM (active) in assay [13]; 37.2 nM (active) and inactive in [11]; 0.935 µM (active) in assay [12]. Further, in [14], the IC50 (viability decrease) is 0.187 µM (active).

For the compound `COc1cc(C(=O)N2CCC(N3CCN(C)CC3)CC2)ccc1Nc1ncc2c(n1)N(C)c1ccccc1C(=O)N2C`, the Potency entry in [1] and in [2] was “inactive” each time. The Potency was 13.2 µM (active) in assay [3], 4.69 µM (active) in [4] and 9.35 µM (active) in [5].

For the compound `CN(C)CCCN=c1c2ccccc2n(C)c2[nH]c(=O)n(C)c(=O)c12`, the Potency entry in [1], in [2], in [7] and in assay [9] was “inactive” in each case. Also, the Potency was 2.64 µM (active) in assay [3]; 10.5 µM (active) in assay [4]; 1.18 µM (active) in [5]; 2.96 µM (active) in [6]; 20.9 µM (active) in [8]. Besides, the IC50 (viability decrease) in assay [14] is 11.8 µM (active).

Regarding `CC(=O)OCC(=O)[C@@]1(O)[C@H](C)C[C@H]2[C@@H]3C=C(C)C4=Cc5c(cnn5-c5ccccc5)C[C@]4(C)[C@@H]3[C@@H](O)C[C@@]21C`, the Potency result in assay [1], in assay [2], in assay [7], in assay [8], in assay [10] and in [11] was “inactive” each time. Besides, the Potency in assay [3] was 6.62 µM (active); in assay [4], 6.62 µM (active); in assay [5] it was 7.43 µM (active); in assay [6] it was 5.9 µM (active); in assay [13], 14.8 µM (active); in assay [9], 20.9 µM (active). Further, in [12], the Potency was 11.8 µM (active). Further, the IC50 (viability decrease) in assay [14] is 13.2 µM (active).

Consider `NC(=O)Nc1cc(-c2cccc(F)c2)sc1C(=O)N[C@H]1CCCNC1`, for which the Potency entry in assay [1] and in assay [2] was “inactive” in each case. For the same compound, the Potency in assay [3] was 0.935 µM (active); in [4], 0.0935 µM (active); in assay [5] it was 0.166 µM (active); in [6], 0.0833 µM (active); in assay [7], 18.7 µM (active); in assay [8], 8.33 µM (active). The Potency in assay [15] was 1.48 µM (active); in assay [11], 14.8 µM (active) and 7.31 µM (active); in assay [12], 0.264 µM (active). In addition, the IC50 (viability decrease) in assay [14] is 1.05 µM (active).

As for `Nc1ccc(S(=O)(=O)Nc2ncccn2)cc1`, the Potency entry in [1], in assay [2], in assay [3], in assay [4], in [5] and in assay [6] was “inactive” in each case. The Potency result in assay [16] and in assay [12] was “inactive” each time. Also, the result in [17] was inactive.

As to `CC[C@@H]1C(=O)N(C)c2cnc(Nc3ccc(C(=O)NC4CCN(C)CC4)cc3OC)nc2N1C1CCCC1`, the Potency result in [1], in assay [2] and in [7] was “inactive” each time. Further, the Potency in assay [3] was 0.0662 µM (active); in assay [4], 0.0743 µM (active); in assay [5] it was 0.0372 µM (active); in [6] it was 0.0469 µM (active); in [13], 0.0083 µM (active); in assay [15], 0.0093 µM (active). Besides, the Potency in assay [11] was 0.418 µM (active); in [12] it was 0.0332 µM (active). Further, the IC50 (viability decrease) in [14] is 0.0132 µM (active).

Turning to `COc1ccc(CC2c3cc(OC)c(OC)cc3CC[N+]2(C)CCC(=O)OCCCCCOC(=O)CC[N+]2(C)CCc3cc(OC)c(OC)cc3C2Cc2ccc(OC)c(OC)c2)cc1OC` (stereo unspecified), the figures for the activity change, negative = inhibition in assay [1], in [2] and in assay [12] were 18.4% [at 9.06 µM] (inactive), 7.2% [at 9.06 µM] (inactive) and -9.69% [at 9.2 µM] (inactive), respectively. Further, the values for the viability (percent of control) in assay [3] and in assay [6] were 121% [at 5.15 µM] (inactive) and 123% [at 5.15 µM] (inactive), respectively. Moreover, in assay [4], the viability (% of DMSO) is 110% [at 5.15 µM] (inactive). For the same compound, the viability in [5] is 117% [at 5.15 µM] (inactive). Further, the outcome in assay [17] was inactive. In assay [11], the Potency result is “inactive”.

Consider `Nc1nc(Nc2ccc(S(N)(=O)=O)cc2)nn1C(=O)c1c(F)cccc1F`, for which the Potency entry in assay [1] and in assay [2] was “inactive” in each case. Also, the Potency was 8.33 µM (active) in [3]; 5.26 µM (active) in assay [4]; 8.33 µM (active) in assay [5]; 7.43 µM (active) in [6]; 4.18 µM (active) in [7]; 10.5 µM (active) and 7.31 µM (active) in assay [11]. Also, the Potency in assay [12] was 18.7 µM (active). Besides, in [14], the IC50 (viability decrease) is 2.64 µM (active).

As to `CN(c1ncccc1CNc1nc(Nc2ccc3c(c2)CC(=O)N3)ncc1C(F)(F)F)S(C)(=O)=O`, the Potency result in assay [1] and in assay [2] was “inactive” throughout. The Potency in assay [3] is 11.8 µM (active); in [4] it was 5.9 µM (active); in assay [5] it was 8.33 µM (active); in assay [6], 10.5 µM (active); in assay [7], 5.26 µM (active); in assay [9], 20.9 µM (active). Also, the Potency in [10] is 5.17 µM (active); in assay [12] it was 11.8 µM (active). Further, the IC50 (viability decrease) in [14] was 2.96 µM (active).

`COc1cc(=C2C=c3ccccc3=N2)[nH]c1=Cc1[nH]c(C)cc1C`: the Potency entry in assay [1] and in assay [2] was “inactive” each time. Further, the Potency is 1.87 µM (active) in assay [3]; 0.469 µM (active) in assay [4]; 2.35 µM (active) in assay [5]; 1.18 µM (active) in [6]; 20.9 µM (active) in [7]; 1.48 µM (active) in [13]. Also, the Potency in assay [11] was 2.96 µM (active). Moreover, the IC50 (viability decrease) in assay [14] was 14.8 µM (active).

As for `CC(C)c1ccc(Cn2ccc3c4c(N)nc(NC5CC5)nc4ccc32)cc1`, the Potency result in assay [1] and in [2] was “inactive” throughout. Also, the Potency is 9.35 µM (active) in assay [3]; 1.05 µM (active) in assay [4]; 3.32 µM (active) in assay [5]; 1.32 µM (active) in assay [6]; 14.8 µM (active) in [7]; 7.43 µM (active) in assay [8]. Moreover, the Potency is 5.26 µM (active) in assay [13]; 8.33 µM (active) in [9]; 0.743 µM (active) in assay [15]; 1.18 µM (active) in assay [11]; 3.32 µM (active) in assay [12]. Further, the IC50 (viability decrease) in [14] was 0.332 µM (active).
